biological target: Alpha-bungarotoxin (Bungarus multicinctus) (UniProt P60615); experiment: alpha-bungarotoxin binders on microarray, profiling panel, artefact control for SMM control protein annotation, biochemical, small-molecule microarray, Alexa647 label, 635/667 nm fluorescence (AID 1117); details: alpha-BTX-A647 binding fluorescence, higher = more signal
Sequence (P60615 whole entry, looked up): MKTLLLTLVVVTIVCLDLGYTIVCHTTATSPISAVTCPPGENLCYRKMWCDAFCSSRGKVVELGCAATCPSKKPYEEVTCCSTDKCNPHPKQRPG

Structure (SMILES) | composite z-score
CCOC(=O)C[C@H]1[C@H](OC(=O)c2ccccc2-c2ccccc2)[C@@H](NC(=O)c2ccc(-c3ccccc3)cc2)c2cc(OCCCO)ccc2N1C(=O)c1ccc2ccccc2n1 | 1.86
C=CCC(OC(C)=O)[C@@H]1[C@@H](N(Cc2ccc(-c3ccccc3)cc2)C(=O)Cc2ccc(F)cc2)c2cc(OCCCO)ccc2N1C(=O)Cc1ccc(OC)cc1 (stereo not given in full) | 0.215
O=C(NCC(F)(F)F)[C@@H]1c2ccccc2C(=O)N(Cc2ccc(OC(F)(F)F)cc2)[C@H]1c1ccc(CO)cc1 | 0.173
COC(=O)CCCCCCC(=O)Nc1ccc(NC(=O)CCCC[P+](c2ccccc2)(c2ccccc2)c2ccccc2)cc1 | -0.573
CCCCCCc1nc(C2CC2)cc2c1[Si](C(C)C)(C(C)C)OC2 | -0.221
O=C1O[C@H](c2ccccc2)[C@H](c2ccccc2)N2[C@H]1[C@@H](C(=O)Nc1nc3ccccc3s1)[C@]1(C(=O)Nc3ccccc31)[C@H]2c1ccc(OCCO)cc1 | 1.02
C=C(/C(=C/C[C@H](OC(=O)c1ccncc1)c1ccc(CO)o1)c1cc(C(=O)OC)ccc1OC)C(C)C | 0.0818
CN(C)C(=O)[C@@]1(CCS(=O)(=O)c2ccccc2)N=C(c2ccc(OCCCO)cc2)O[C@H]1c1ccccc1 | 1.9
O=C1OCCC/C=C\[C@H]2OC34C=CCN(CCN5CCOCC5)C(=O)[C@H]3N(CCCCCCO)C(=O)[C@@H]4C12 (stereo not given in full) | -0.162
O=C1C2C=CC(C(O)c3ccc(Br)cc3)N(Nc3ccccc3F)C2C(=O)N1c1ccccc1 (stereo not given) | 0.225
CCCCC(=C=CC[C@@H](O)c1ccccc1OCCO)C[C@@H](O)COCc1ccccc1 | 1.02
O=C1O[C@@H](c2ccccc2)[C@@H](c2ccccc2)N2[C@@H](c3ccc(O)cc3)[C@]3(C(=O)Nc4ccc(C#CC5=CCCCC5)cc43)[C@@H](C(=O)NC[C@H](O)c3ccccc3)[C@H]12 | 0.774
NC(=O)NCC#Cc1ccc2c(c1)[C@]1(C(=O)N2)[C@H](C(=O)NC[C@H](O)c2ccccc2)[C@H]2C(=O)O[C@H](c3ccccc3)[C@H](c3ccccc3)N2[C@@H]1c1ccc(OCCO)cc1 | 1.43
CC(C)N1CC=CC23O[C@@H]4C=CCOC(=O)[C@@H]4[C@H]2C(=O)N(CCCO)[C@@H]3C1=O (stereo not given in full) | -0.381
N#Cc1ccc(C(O)C2C=CC3C(=O)N(c4ccccc4)C(=O)C3N2Nc2ccccc2)cc1 (stereo not given) | 1.1
CCCCN1CC=CC23O[C@@H]4/C=C\CCC(C)OC(=O)C4[C@H]2C(=O)N(C(CO)C(C)C)[C@@H]3C1=O (stereo not given in full) | -0.312
C=CCN1Cc2ccccc2[C@H]2OC(c3ccc(OCCCO)cc3)=N[C@@]2(CC=C)C1=O | 1.36
CC(CO)N1C(=O)[C@@H]2[C@H]3C(=O)OCC=C[C@H]3OC23C=CCN(CCN2CCOCC2)C(=O)[C@@H]13 (stereo not given in full) | -0.245

Structure (SMILES) | composite z-score
CCCCCCc1nc(-c2cc(C)c(OC)c(C)c2)c(C)c2c1[Si](C(C)C)(C(C)C)OC2 | -0.0116
C=C(COC)/C(=C/C[C@H](OC(=O)c1ccncc1)c1ccccc1OCCO)c1cnc2ccccc2c1 | 1.04
CO[C@H]1O[C@H](CO)[C@@H](OC(=O)Nc2ccc3c(c2)OCO3)[C@H](OC(=O)c2cc3ccccc3[nH]2)[C@H]1OC(=O)c1cc2ccccc2[nH]1 | 0.279
O=C1N(Cc2ccccc2)c2ccccc2[C@@H]2OC(c3ccc(OCCCO)cc3)=N[C@]12Cc1ccccc1 | 0.807
CCOC(=O)c1ccc(NC(=O)O[C@H]2[C@H](OC(=O)Nc3ccc4c(c3)OCO4)[C@@H](OC(=O)Nc3ccc4c(c3)OCO4)[C@@H](OC)O[C@@H]2CO)cc1 | 0.908
C=CCC(OC(C)=O)[C@@H]1[C@@H](N(Cc2cccc3ccccc23)C(=O)Cc2ccc(OC)cc2)c2cc(OCCCO)ccc2N1C(=O)c1ccc2ccccc2n1 (stereo not given in full) | 0.472
COCCCNC(=O)[C@@]1(Cc2ccccc2CN=[N+]=[N-])N=C(c2ccc(OCCCO)cc2)O[C@H]1c1ccccc1 | 1.52
COC(=O)[C@@]1(Cc2ccccc2)[C@H]2c3cc(C(=O)N(C)C)n(CCc4ccc(O)c(OC)c4)c3C[C@H]2CN1C(=O)c1ccccc1 | 0.19
CN1C(=O)C2C=CC(C(O)COCc3ccccc3)N(N(c3ccccc3)c3ccccc3)C2C1=O (stereo not given) | 0.458
CC(c1ccccc1)C(O)C1C=CC2C(=O)N(c3ccccc3)C(=O)C2N1Nc1ccc([N+](=O)[O-])cc1 (stereo not given) | 1.53
[N-]=[N+]=NCc1ccccc1[C@H]1OC(c2ccc(OCCCO)cc2)=N[C@@]1(CCS(=O)(=O)c1ccccc1)C(=O)N1CCCCC1 | 2.96
[N-]=[N+]=Nc1ccccc1C[C@]1(C(N)=O)N=C(c2ccc(OCCCO)cc2)O[C@H]1c1ccccc1N=[N+]=[N-] | 0.702
COc1cc(CO)cc(I)c1O[C@H]1C=C(C(=O)NCCO)C[C@@H](NCc2ccc(F)cc2)[C@@H]1O | 0.2
CCCC[C@@H]1C[C@H]1[C@@H](NC(=O)c1cccs1)c1ccc(C(F)(F)F)cc1 | 0.237
COCCOC(=O)N1C(=O)[C@@]2(c3cc(C#CC4=CCCCC4)ccc31)[C@H](C(N)=O)[C@H]1C(=O)O[C@H](c3ccccc3)[C@H](c3ccccc3)N1[C@@H]2c1ccccc1OCCO | 1.69
O=C1OCCC=C[C@H]2OC34C=CCN(Cn5nnc6ccccc65)C(=O)[C@H]3N(CCCCCCO)C(=O)[C@@H]4C12 (stereo not given in full) | -1.27
Cc1ccc(S[C@]2(C(=O)O)CC(=O)N(Cc3cc(C(F)(F)F)cc(C(F)(F)F)c3)[C@@H]2c2ccc(CO)cc2)cc1 | -0.876
